Laboratory results as given in the supplement of paper PMC10849652.
Of roughly 8,800 targets only a part is listed; those with a hit were picked by preference. About 0.5% of all pairs of compound and target were hits.

compound: CC1=C(C2=C(C=C1)C(=O)C3=CC=CC=C3N2CCCN)C; assay: log2 fold change, soluble protein after heating vs DMSO (PISA); higher = thermal stabilisation; K562 lysate, 10 uM; active = over 0.2 and 3.5 SD of the protein, either way, in both replicates (recomputed)
In short: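 K562 pellets were dounce-homogenised in PBS pH 7.4 with 1 mM MgCl2, and the crude extract at 1 mg/mL protein was treated with 10 μM compound for 30 min. Aliquots were heated for 3 min across 48°C-58°C, pooled, and brought to 0.5% NP-40 at 4°C; soluble protein was the supernatant after 21,000xg for 90 min. Soluble protein was quantified by TMTpro 16plex LC-MS/MS with channel sums equalised, and reported as log2 fold change in thermal stability against DMSO controls, with values from duplicates.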

Sequence of UniProt P01116 (P01116 whole entry, looked up): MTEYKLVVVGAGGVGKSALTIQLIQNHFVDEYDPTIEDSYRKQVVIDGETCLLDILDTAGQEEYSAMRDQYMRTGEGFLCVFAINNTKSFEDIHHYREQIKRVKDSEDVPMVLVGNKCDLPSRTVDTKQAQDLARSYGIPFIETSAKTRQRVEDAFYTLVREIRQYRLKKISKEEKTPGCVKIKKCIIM
Sequence of UniProt P07948 (P07948 whole entry, looked up): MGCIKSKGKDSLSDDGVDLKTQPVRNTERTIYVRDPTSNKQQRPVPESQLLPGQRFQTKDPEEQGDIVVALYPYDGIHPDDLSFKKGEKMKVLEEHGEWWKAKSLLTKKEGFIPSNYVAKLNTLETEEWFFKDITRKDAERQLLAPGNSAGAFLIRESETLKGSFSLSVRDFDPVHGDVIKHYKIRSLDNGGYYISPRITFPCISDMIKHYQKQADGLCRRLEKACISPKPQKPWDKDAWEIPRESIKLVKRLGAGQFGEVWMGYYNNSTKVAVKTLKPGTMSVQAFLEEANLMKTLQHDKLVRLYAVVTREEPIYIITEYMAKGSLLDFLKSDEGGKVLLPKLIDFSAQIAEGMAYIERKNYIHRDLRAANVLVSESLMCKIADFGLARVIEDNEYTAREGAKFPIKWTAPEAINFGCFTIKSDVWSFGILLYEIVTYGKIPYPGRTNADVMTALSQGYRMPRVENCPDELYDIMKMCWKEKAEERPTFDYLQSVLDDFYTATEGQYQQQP
Sequence of UniProt Q86Y91 (Q86Y91 whole entry, looked up): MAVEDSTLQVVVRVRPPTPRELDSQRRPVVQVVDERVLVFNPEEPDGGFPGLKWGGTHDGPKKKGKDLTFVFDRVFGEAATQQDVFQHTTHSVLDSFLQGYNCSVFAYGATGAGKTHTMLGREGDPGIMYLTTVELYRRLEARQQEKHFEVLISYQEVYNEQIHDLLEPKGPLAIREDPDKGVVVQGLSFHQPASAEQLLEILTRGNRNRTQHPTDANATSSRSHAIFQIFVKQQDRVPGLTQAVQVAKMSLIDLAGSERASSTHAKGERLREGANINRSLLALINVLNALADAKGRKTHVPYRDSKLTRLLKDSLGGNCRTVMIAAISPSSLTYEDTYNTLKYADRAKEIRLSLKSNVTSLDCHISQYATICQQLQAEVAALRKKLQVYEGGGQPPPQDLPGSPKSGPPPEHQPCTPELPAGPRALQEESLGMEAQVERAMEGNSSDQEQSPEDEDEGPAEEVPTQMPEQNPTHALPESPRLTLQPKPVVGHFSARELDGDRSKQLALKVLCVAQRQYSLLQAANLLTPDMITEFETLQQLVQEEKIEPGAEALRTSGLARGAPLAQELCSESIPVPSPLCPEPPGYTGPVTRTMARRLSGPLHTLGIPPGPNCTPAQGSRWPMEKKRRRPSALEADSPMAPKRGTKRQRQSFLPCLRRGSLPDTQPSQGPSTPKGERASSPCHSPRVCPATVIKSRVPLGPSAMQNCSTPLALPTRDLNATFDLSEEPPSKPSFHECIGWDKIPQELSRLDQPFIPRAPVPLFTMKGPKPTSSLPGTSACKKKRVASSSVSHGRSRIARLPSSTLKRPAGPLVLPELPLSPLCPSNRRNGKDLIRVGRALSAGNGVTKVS
Sequence of UniProt Q5T3J3 (Q5T3J3 whole entry, looked up): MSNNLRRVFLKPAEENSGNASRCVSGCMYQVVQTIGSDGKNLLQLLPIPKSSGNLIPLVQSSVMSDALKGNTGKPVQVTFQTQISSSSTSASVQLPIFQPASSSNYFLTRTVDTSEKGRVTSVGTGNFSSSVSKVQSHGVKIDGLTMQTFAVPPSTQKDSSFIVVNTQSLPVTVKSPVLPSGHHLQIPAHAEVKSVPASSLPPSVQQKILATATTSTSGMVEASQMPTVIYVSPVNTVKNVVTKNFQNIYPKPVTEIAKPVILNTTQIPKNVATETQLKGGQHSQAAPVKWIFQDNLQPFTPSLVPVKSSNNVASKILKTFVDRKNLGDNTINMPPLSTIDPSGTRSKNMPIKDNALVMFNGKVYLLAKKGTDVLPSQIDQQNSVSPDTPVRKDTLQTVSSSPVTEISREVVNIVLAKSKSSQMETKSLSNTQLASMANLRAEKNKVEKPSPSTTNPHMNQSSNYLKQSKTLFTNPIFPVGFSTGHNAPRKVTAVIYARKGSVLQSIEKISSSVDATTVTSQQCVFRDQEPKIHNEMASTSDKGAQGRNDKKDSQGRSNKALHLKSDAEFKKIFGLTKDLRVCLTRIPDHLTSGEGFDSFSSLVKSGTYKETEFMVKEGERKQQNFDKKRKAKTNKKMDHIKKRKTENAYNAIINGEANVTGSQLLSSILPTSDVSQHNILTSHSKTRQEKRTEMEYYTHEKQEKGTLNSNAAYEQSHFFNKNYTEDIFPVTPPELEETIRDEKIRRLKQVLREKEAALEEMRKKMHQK
Sequence of UniProt P83369 (P83369 whole entry, looked up): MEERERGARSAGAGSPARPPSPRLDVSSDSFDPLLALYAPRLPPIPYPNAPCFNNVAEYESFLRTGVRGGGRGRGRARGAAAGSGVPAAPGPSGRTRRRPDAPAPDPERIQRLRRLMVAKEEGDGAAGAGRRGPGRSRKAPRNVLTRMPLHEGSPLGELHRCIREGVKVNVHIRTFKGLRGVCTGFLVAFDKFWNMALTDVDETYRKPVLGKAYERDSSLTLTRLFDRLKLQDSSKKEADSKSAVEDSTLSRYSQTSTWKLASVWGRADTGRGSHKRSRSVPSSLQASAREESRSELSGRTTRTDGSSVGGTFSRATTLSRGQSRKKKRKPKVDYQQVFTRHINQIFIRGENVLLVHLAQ
Sequence of UniProt Q9H204 (Q9H204 whole entry, looked up): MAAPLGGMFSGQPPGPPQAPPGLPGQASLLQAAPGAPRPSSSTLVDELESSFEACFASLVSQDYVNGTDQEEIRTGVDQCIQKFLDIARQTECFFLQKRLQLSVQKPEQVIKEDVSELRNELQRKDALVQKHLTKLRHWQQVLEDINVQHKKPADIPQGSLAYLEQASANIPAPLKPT
Sequence of UniProt O60337 (O60337 whole entry, looked up): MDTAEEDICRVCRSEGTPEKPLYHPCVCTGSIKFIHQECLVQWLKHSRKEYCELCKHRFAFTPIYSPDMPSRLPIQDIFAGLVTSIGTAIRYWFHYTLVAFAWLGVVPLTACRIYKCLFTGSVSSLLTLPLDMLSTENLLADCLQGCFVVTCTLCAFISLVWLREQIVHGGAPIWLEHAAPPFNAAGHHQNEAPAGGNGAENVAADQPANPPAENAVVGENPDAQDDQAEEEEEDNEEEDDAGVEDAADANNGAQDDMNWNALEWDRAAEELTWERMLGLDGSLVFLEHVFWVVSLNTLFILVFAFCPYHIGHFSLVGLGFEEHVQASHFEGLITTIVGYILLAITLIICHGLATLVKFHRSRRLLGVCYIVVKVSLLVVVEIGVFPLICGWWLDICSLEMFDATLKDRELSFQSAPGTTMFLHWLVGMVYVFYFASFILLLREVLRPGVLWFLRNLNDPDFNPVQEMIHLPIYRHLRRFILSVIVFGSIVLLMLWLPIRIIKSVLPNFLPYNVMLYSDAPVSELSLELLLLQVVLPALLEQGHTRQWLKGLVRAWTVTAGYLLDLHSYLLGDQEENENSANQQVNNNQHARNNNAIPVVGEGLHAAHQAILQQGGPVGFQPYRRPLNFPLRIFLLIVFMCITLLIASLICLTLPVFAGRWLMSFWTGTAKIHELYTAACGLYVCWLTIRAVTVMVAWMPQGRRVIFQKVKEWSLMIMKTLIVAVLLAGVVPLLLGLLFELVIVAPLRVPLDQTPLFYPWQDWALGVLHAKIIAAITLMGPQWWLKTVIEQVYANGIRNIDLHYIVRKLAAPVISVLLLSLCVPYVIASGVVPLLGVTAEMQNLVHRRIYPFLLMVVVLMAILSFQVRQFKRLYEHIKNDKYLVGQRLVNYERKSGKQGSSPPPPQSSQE
Sequence of UniProt Q14703 (Q14703 whole entry, looked up): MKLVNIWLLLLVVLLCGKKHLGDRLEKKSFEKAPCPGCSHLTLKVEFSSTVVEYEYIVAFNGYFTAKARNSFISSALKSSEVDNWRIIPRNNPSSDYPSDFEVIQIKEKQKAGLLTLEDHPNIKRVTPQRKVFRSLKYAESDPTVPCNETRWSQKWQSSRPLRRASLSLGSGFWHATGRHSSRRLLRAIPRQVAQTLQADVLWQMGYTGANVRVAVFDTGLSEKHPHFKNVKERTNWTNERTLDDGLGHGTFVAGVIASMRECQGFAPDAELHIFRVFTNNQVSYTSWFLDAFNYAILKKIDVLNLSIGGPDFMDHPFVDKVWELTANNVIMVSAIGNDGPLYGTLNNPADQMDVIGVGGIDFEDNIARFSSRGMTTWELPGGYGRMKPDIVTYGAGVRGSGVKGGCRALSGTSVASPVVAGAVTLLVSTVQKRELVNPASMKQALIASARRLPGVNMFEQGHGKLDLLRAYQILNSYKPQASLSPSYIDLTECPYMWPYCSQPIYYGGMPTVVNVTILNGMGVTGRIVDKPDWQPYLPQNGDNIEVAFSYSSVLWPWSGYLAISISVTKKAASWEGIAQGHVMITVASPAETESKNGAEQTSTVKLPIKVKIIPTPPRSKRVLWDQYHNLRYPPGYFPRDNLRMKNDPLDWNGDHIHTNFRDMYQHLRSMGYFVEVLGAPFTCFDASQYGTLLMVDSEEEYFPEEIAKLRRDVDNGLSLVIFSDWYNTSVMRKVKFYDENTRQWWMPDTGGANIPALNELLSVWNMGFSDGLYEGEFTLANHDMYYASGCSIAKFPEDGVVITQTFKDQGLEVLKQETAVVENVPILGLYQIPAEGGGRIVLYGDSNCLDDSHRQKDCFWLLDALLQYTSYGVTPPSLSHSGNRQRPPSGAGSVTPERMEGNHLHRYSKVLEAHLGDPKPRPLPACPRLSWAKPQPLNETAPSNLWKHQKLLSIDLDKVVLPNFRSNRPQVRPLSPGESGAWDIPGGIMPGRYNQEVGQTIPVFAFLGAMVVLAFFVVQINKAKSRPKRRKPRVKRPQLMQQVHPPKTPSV

Target	log2 fold change
LRIF1 (UniProt Q5T3J3)	-0.044 (inactive)
MEX3A (UniProt A1L020)	0.003 (inactive)
KIF26A (UniProt Q9ULI4)	0.007 (inactive)
KRI1 (UniProt Q8N9T8)	-0.069 (inactive)
MEGF8 (UniProt Q7Z7M0)	0.091 (inactive)
KRAS (UniProt P01116)	0.018 (inactive)
MMS22L (UniProt Q6ZRQ5)	-0.042 (inactive)
MBTPS1 (UniProt Q14703)	-0.041 (inactive)
MARF1 (UniProt Q9Y4F3)	0.037 (inactive)
MOCS3 (UniProt O95396)	-0.04 (inactive)
LSM11 (UniProt P83369)	-0.198 (inactive)
LYN isoform 2 (UniProt P07948)	-0.226 (inactive)
MDM1 (UniProt Q8TC05)	0.022 (inactive)
KIF3C (UniProt O14782)	-0.116 (inactive)
MED28 (UniProt Q9H204)	-0.039 (inactive)
KRAS isoform 2 (UniProt P01116)	-0.011 (inactive)
MAPKAP1 (UniProt Q9BPZ7)	0.061 (inactive)
LGALS3BP (UniProt Q08380)	0.453 (inactive)
KIF18B (UniProt Q86Y91)	-0.022 (inactive)
MRC2 (UniProt Q9UBG0)	0.03 (inactive)
MPDZ (UniProt O75970)	0.062 (inactive)
LRRC7 (UniProt Q96NW7)	0.041 (inactive)
MARCHF6 (UniProt O60337)	0.101 (inactive)
